Data published in PubChem BioAssay (NCATS).
Several values for one entry are separate records, joined by “and”; a condition that tells them apart may be missing. Equal entries are not always repeated. Inconclusive results are not listed. Activity calls are given as the source filed them. Calls come from the whole dose curve; as a rule, active = well fitted cell-killing curve with a large enough effect; inconclusive = small, poorly fitted or top-dose-only effect; inactive = no such curve, though single readings can be large or run the other way. Non-standard residues stand in square brackets, D forms with d. Residues, ends and D or L forms follow the SMILES beside them. *: point of attachment. Sta = CC(C)C[C@H](N)[C@@H](O)CC(=O)O; Isovaleryl = CC(C)CC(=O)*

Test: qHTS of pediatric cancer cell lines to identify multiple opportunities for drug repurposing: Confirmatory screen for TC32 cells (AID 1347118);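 note: cells exposed to compound for 48 h before the read; nearly all actives have a fitted effect of over 65% in size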
Details: TC32 Ewing sarcoma cells viability qHTS; series mostly up to 45.9 µM
Excerpt: Drug repurposing or repositioning has been offered as a strategy for drug development in oncology programs. This approach has special potential for childhood cancers and other rare or orphan diseases, where the expected return on new drug development has been a disincentive to pharmaceuticals.
In this project we exploit the poly-pharmacology of drugs to discover new indications via phenotypic screening of a panel of 19 well-characterized cell lines derived from solid tumors seen in children and adolescents. The goal is to identify approved drugs with previously unrecognized anticancer properties that has the potential to reveal new mechanisms and biological processes involved in carcinogenesis or drug resistance. We employed a titration-based paradigm (quantitative high-throughput screening or qHTS), where all compounds were tested at multiple concentrations for their effect on cell viability. Concentration-response curves (CRCs) were derived directly from the primary screen, and both potency and efficacy values were used to identify compounds with robust bioactivity profiles. We screened the NIH Chemical Genomics Center (NCGC) Pharmaceutical Collection (NPC) and Mechanism Interrogation Plate (MIPE) small molecule collections of approved and investigational compounds against these cell lines; and measured metabolically active cells after 48 hours of compound treatment as a proxy for cell viability.
Assay Submitter: Nathalia J. Martinez, National Center for Advancing Translational Sciences, National Institutes of Health, Rockville, MD, USA; email: natalia.martinez@nih.gov
[1] Shen, M et al. Quantitative high-throughput phenotypic screening of pediatric cancer cell lines identifies multiple opportunities for drug repurposing. Oncotarget 2017 Dec 19;9(4):4758-4772. PMID 29435139.
The cells were obtained from University of North Carolina (UNC), Pediatric Preclinical Testing Program (PPT), and Coriell Institute (CI).
qHTS cell viability assay:
Cells were assayed in growth media at a density of 500-1,000 cells/well. Five microliters of cells were dispensed into 1,536-well, white, solid-bottom, TC-treated plates (Greiner Bio One) using a multidrop dispenser and incubated at 37 degrees C, 5% CO2, under a humidified atmosphere for 5 hours. Twenty-three nanoliters of compounds and controls (neutral control DMSO or positive control bortezomib at final concentration of 2.3 uM) were subsequently transferred by Kalypsys pintool. For primary screens, the MIPE collection was tested at 11-point dilutions (final concentrations range from 0.78 nM to 46 µM) and the NPC collection at 8-point dilutions (final concentrations range from 0.59 nM to 46 µM). Compounds tested in follow-up screens were assayed at 11-point dilutions. Cells were incubated for 48 hours, followed by addition of 3 uL of CellTiter-Glo (Promega). After a 15min incubation at room temperature, samples were analyzed for luminescence intensity using a ViewLux High-throughput CCD imager equipped with clear filters.
Potency is the fitted concentration of half-maximal effect.

Row | SMILES | Potency
1 | CCN(CC)C(=S)SSC(=S)N(CC)CC | 0.293 µM (active)
2 | Cc1nc(Nc2ncc(C(=O)Nc3c(C)cccc3Cl)s2)cc(N2CCN(CCO)CC2)n1 | inactive
3 | CC[C@]1(O)C[C@H]2CN(CCc3c([nH]c4ccccc34)[C@@](C(=O)OC)(c3cc4c(cc3OC)N(C=O)[C@H]3[C@@](O)(C(=O)OC)[C@H](OC(C)=O)[C@]5(CC)C=CCN6CC[C@]43[C@@H]65)C2)C1 | 26.1 nM (active) and 117 nM (active)
4 | O=C(NCC1CCCCN1)c1cc(OCC(F)(F)F)ccc1OCC(F)(F)F (configuration not stated) | 5.22 µM (active)
5 | CCc1nc(N)nc(N)c1-c1ccc(Cl)cc1 | 2.93 µM (active)
6 | CCCCc1ccc2nc(NC(=O)OC)[nH]c2c1 | 0.293 µM (active)
7 | Nc1nc(Cl)nc2c1ncn2[C@H]1C[C@H](O)[C@@H](CO)O1 | 0.737 µM (active)
8 | CC(C)C[C@H](NC(=O)[C@H](Cc1ccccc1)NC(=O)c1cnccn1)B(O)O | 0.0414 µM (active)
9 | Cc1c(C(=O)NN2CCCCC2)nn(-c2ccc(Cl)cc2Cl)c1-c1ccc(Cl)cc1 | 23.3 µM (active)
10 | Cc1cc(C2CCCCC2)n(O)c(=O)c1 | 4.65 µM (active)
11 | CCCOc1ccc2nc(NC(=O)OC)[nH]c2c1 | 0.928 µM (active)
12 | Oc1ccc(-c2nc(-c3ccc(F)cc3)c(-c3ccncc3)[nH]2)cc1 | 0.737 µM (active)
13 | Clc1ccc(C(Cn2ccnc2)OCc2ccc(Sc3ccccc3)cc2)c(Cl)c1 (configuration not stated) | 10.4 µM (active)
14 | COc1cc(C(C)=O)ccc1OCCCN1CCC(c2noc3cc(F)ccc23)CC1 | 20.8 µM (active)
15 | CCN(CCO)CCCC(C)Nc1ccnc2cc(Cl)ccc12 (configuration not stated) | inactive
16 | Nc1nc(OCc2ccccc2)c2[nH]cnc2n1 | inactive
17 | CC(=O)O[C@H]1C(=O)[C@@]2(C)C([C@H](OC(=O)c3ccccc3)[C@]3(O)C[C@H](OC(=O)[C@H](O)[C@@H](NC(=O)c4ccccc4)c4ccccc4)C(C)=C1C3(C)C)[C@]1(OC(C)=O)CO[C@@H]1C[C@@H]2O (some centres not stated) | 0.0104 µM (active)
18 | CN(C)c1ccc2nc3ccc(=[N+](C)C)cc-3sc2c1 | 2.61 µM (active)
19 | CC(C)CC(=O)N[C@H](C(=O)N[C@H](C(=O)N[C@@H](CC(C)C)[C@@H](O)CC(=O)N[C@@H](C)C(=O)N[C@@H](CC(C)C)[C@@H](O)CC(=O)O)C(C)C)C(C)C (Isovaleryl-VV[Sta]A[Sta]-OH) | 5.85 µM (active)
20 | CCOc1cc(CC(=O)N[C@@H](CC(C)C)c2ccccc2N2CCCCC2)ccc1C(=O)O | inactive
21 | O=C1c2c(O)cc(O)cc2OC(c2ccc(O)c(O)c2)C1O (configuration not stated) | inactive
22 | CC1(C)C(=O)N(CCN2CCC(C(=O)c3ccc(F)cc3)CC2)c2ccccc21 | 7.37 µM (active)
23 | O=C(CCc1ccc(O)cc1)c1c(O)cc(O)cc1O | inactive
24 | Clc1ccc(C(Cn2ccnc2)OCc2ccsc2Cl)c(Cl)c1 (configuration not stated) | 11.7 µM (active)
25 | CN(C)c1ccc(O)c2c1C[C@H]1C[C@H]3[C@H](N(C)C)C(=O)C(C(N)=O)=C(O)[C@@]3(O)C(=O)C1=C2O | 5.85 µM (active)
26 | CC(S)C(=O)NCC(=O)O (configuration not stated) | inactive
27 | CCN(CC)CCOc1ccc(Nc2ncc3cc(-c4c(Cl)cccc4Cl)c(=O)n(C)c3n2)cc1 | 2.61 µM (active)
